The source made the active and inactive calls.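 How the source made its calls, unless noted: active means inhibition above 20% together with a positive visual image hit; inconclusive means visual image hit but inhibition not above 20%; inactive means no visual image hit.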
Columns and labels:
[1] = inhibitors of TNFa-induced NFkB p65 translocation, primary screen, imaging, HUVEC, MLSMR starter and 10KST1 sets (AID 438); settings: HUVEC TNFa-induced p65 nuclear translocation; cell count: measured here: nuclei count (cytotoxicity indicator), at 2.08 µM unless noted; inhibition: at 2 µM, stronger effect = higher value unless noted;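 further: compound added about 3h40 before a 20 min TNFalpha stimulation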;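 on inhibition: signal is the nuclear over cytoplasmic p65 intensity ratio per well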
[2] = reduction of polyQ htt aggregates in cells – imaging, exon1htt(103Q)mCFP cells, high-content imaging, primary screen (AID 483;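 active means visual image review flags a hit and inhibition of aggregation exceeds 20%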;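 further: compound exposure lasted 3 days before fixation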;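 on nuclei count: percent of the per-plate median nuclei count of sample wells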); settings: exon1htt(103Q)mCFP cell line, aggregate imaging, at 2 µM; inhibition of aggregation: stronger effect = higher value; nuclei count: measured here: cell count, toxicity
[3] = endothelial E-selectin expression blockers – imaging, HUVEC, immunofluorescence, MLSMR starter and 10KST1 sets, primary screen (AID 487;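 active means visually confirmed hit in the image check and inhibition above 20%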;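 on inhibition: signal is fraction of cell area covered by stained E-selectin grains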;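 on nuclei count: 100% = median nuclei count of all wells on the same plate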); settings: HUVEC TNFalpha-induced E-selectin immunofluorescence imaging, at 2 µM; inhibition: stronger effect = higher value; nuclei count: measured here: cell number, toxicity
[4] = target: Voltage-gated potassium channel subunit beta-2 (Rattus norvegicus) (UniProt P62483); assay: inhibitors of rat Kvbeta2 reductase activity – biochemical, NADPH fluorescence, primary screen (AID 622;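 active means fluorescence slope higher than the sample average by over 3 SD, cut at about -0.22 in these data, passing the limit was not always enough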;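 further: slope of raw intensity against log time taken from 70 to 1610 s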); settings: recombinant KvBeta, 4-cyanobenzaldehyde reduction, at 10 µM, stronger effect = higher value
Chain of Voltage-gated potassium channel subunit beta-2 (Rattus norvegicus) (P62483 whole entry, looked up): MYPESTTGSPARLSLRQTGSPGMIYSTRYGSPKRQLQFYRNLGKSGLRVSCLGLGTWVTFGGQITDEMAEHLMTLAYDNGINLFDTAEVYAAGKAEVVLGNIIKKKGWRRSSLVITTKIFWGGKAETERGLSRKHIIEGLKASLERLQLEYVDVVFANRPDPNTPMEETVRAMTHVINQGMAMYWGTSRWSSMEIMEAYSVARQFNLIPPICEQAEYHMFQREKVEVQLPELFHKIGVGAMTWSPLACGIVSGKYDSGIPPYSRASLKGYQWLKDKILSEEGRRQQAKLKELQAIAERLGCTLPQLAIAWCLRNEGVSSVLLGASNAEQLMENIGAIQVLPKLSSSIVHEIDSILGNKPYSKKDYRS

[5] = target: Voltage-gated potassium channel subunit beta-2 (Rattus norvegicus) (UniProt P62483); assay: enhancers of rat Kvbeta2 NADPH turnover – biochemical, NADPH fluorescence, primary screen (AID 623;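 active means NADPH fluorescence slope more negative than the mean of all samples by about 3 SD, 99.7% confidence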;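 further: fluorescence intensity change per second fitted from 20 to 320 s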); settings: Recombinant KvBeta, NADPH fluorescence decrease slope, 10 min; at 10 µM; stronger effect = lower value
[6] = target: Alpha-2C adrenergic receptor (Homo sapiens) (UniProt P18825); assay: compounds altering alpha2C-coupled GIRK flux – cell-based, HEK293 alpha2C/GIRK1/2, thallium flux, primary screen (AID 624;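 active means fluorescence slope after compound addition differing from the mean of all screened samples at 99.7% confidence, in either direction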;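 further: slope of fluorescence ratio to pre-addition baseline per second over 15 to 24 s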); settings: thallium flux BTC fluorescence, at 10 µM, actives lie on both sides
Chain of Alpha-2C adrenergic receptor (Homo sapiens) (P18825 whole entry, looked up): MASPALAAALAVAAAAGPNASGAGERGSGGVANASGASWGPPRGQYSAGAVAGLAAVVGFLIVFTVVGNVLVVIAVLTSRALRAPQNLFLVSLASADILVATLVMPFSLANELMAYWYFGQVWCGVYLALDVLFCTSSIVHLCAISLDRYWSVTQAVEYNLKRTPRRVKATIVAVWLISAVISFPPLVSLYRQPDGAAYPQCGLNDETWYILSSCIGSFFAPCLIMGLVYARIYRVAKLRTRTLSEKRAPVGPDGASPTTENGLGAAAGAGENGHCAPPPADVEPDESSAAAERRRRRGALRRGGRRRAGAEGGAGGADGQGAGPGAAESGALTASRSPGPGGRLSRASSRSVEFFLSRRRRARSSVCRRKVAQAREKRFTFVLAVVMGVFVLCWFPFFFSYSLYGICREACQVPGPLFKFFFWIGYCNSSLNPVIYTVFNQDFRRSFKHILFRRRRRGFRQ

[7] = inhibitors of larval lipid processing in zebrafish, primary screen, whole organism, PED6 fluorescence, gall bladder and intestine (AID 686;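 active means a full or partial loss of lipid-probe fluorescence in the fish gall bladder, intestine or both, judged by eye; inactive means no fluorescence loss, or compound toxic to the fish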;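 further: larvae 5 to 7 days old with five fish per well; signal comes from phospholipase A2 cleavage of quenched PED6 carried via bile; overnight exposure to compound and PED6 before scoring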); settings: Zebrafish larvae PED6 lipid processing, fluorescence scoring
[8] = blockers of RIG-like receptor reporter activation – cell-based, Sendai virus stimulus, luciferase, 10K MLSCN set, TLR/RLR signaling modifier project, primary screen (AID 602276;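 active means inhibition at or above 50% at 10 µM; inactive means inhibition below 50%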;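 further: firefly luciferase from ISG56 promoter only with Renilla not read in this screen; 0% = Sendai virus plus DMSO and 100% = medium plus DMSO without virus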); settings: HEK293 RL24 IRF3 luciferase reporter, at 10 µM, stronger effect = higher value
[9] = TLR3 IRF3 reporter activation blockers – cell-based, poly I:C stimulus, luciferase, 10K MLSCN set, primary screen (AID 602277;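 active means inhibition of the reporter signal at or above 50%; inactive means inhibition below 50%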); settings: HEK293-TLR3 RL24 IRF3 luciferase reporter, at 10 µM, stronger effect = higher value
[10] = target: Muscarinic acetylcholine receptor M4 (Homo sapiens) (UniProt P08173); assay: M4-linked GIRK flux change, two-sided – cell-based, HEK293 M4/GIRK, thallium flux, BTC-AM, M4 allosteric agonist project, primary screen (AID 625;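 active means fluorescence slope after compound addition differing from the mean of all tested samples at 99.7% confidence, mostly higher but some lower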;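 further: thallium influx through GIRK channels coupled to M4 in HEK293 cells with BTC-AM dye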); settings: at 10 µM, actives lie on both sides
Chain of Muscarinic acetylcholine receptor M4 (Homo sapiens) (P08173 whole entry, looked up): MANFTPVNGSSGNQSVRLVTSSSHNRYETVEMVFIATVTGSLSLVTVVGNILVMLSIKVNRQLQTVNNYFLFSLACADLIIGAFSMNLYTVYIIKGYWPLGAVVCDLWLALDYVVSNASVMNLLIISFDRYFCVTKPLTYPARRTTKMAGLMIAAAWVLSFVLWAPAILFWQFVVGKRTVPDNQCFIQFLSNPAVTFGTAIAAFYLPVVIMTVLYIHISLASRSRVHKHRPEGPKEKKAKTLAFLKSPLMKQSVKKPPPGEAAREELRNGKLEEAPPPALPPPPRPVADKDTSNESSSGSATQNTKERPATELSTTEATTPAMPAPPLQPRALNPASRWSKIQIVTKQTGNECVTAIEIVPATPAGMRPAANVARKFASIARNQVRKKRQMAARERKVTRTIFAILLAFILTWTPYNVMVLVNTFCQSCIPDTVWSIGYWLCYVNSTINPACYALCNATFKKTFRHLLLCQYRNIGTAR

| SMILES | cell count [1] | inhibition [1] | inhibition of aggregation [2] | nuclei count [2] | inhibition [3] | nuclei count [3] | fluorescence slope [4] | NADPH fluorescence slope [5] | slope [6] | outcome [7] | inhibition [8] | inhibition [9] | fluorescence slope [10] |
| --- | --- | --- | --- | --- | --- | --- | --- | --- | --- | --- | --- | --- | --- |
| COc1ccccc1CN1CCN(C(=O)Cc2ccccc2)CC1 | 466 | 5.9% (inactive) | 2.7% (inactive) | 101% | 18.9% (inactive) | 112% | -0.326 (inactive) | 3.1e-06 (inactive) | 0.00694 (inactive) | inactive | -1.53% (inactive) | 3.43% (inactive) | – |
| C=CCOC(=O)COc1cc(C)cc2oc(=O)c3c(c12)CCC3 | 609 | 6% (inactive) | 20.1% (inactive) | 85.8% | 75.7% (active) | 49.1% | -0.254 (inactive) | -4.4e-05 (inactive) | 0.00532 (inactive) | inactive | -1.05% (inactive) | 99.1% (active) | – |
| Cc1ccc(C)c(NC(=O)CSc2nnc([C@@H](N)Cc3c[nH]c4ccccc34)o2)c1 | 282 | 9.5% (inactive) | -6.6% (inactive) | 103% | -8.3% (inactive) | 92.8% | -0.428 (inactive) | -1.2e-05 (inactive) | 0.00513 (inactive) | – | 9.6% (inactive) | 24.2% (inactive) | – |
| COc1ccc(OC)c(C2=NOC(C(=O)N3CCC4(CC3)OCCO4)C2)c1 (stereo unspecified) | 789 | -17.7% (inactive) | 4% (inactive) | 84.6% | -52.4% (inactive) | 77.7% | -0.234 (inactive) | -6.7e-06 (inactive) | – | – | 10.6% (inactive) | 17% (inactive) | 0.00835 (inactive) |
| OCC12COC3c4ccccc4C(OC1)N32 (stereo unspecified) | 478 | -7.1% (inactive) | -0.1% (inactive) | 109% | -7.2% (inactive) | 112% | -0.538 (inactive) | -4.5e-06 (inactive) | – | – | 5.14% (inactive) | 12.6% (inactive) | 0.00589 (inactive) |
| Cc1ccc(Cn2c(C)c3cnn(CC(=O)N4CCC5(CC4)OCCO5)c(=O)c3c2C)cc1 | 471 | -6.5% (inactive) | -6.5% (inactive) | 110% | -135% (inactive) | 110% | -0.332 (inactive) | -6.2e-05 (inactive) | 0.0048 (inactive) | – | 9.46% (inactive) | -2.44% (inactive) | – |
| CCOC(=O)C1=C(N)OC(C)=C(C(=O)OCCOC)C12C(=O)Nc1ccccc12 (stereo unspecified) | 336 | 4.8% (inactive) | -0.2% (inactive) | 91.4% | -113% (inactive) | 97% | -0.454 (inactive) | -0.000189 (active) | 0.00493 (inactive) | inactive | 19.8% (inactive) | 32% (inactive) | – |
| O=C(Cn1cc(C(=O)c2ccccc2)c2ccccc21)NCc1ccco1 | 229 | -1.4% (inactive) | 3.1% (inactive) | 89.8% | -0.3% (inactive) | 103% | -0.567 (inactive) | -1.5e-05 (inactive) | – | – | -5.96% (inactive) | -16.8% (inactive) | 0.00474 (inactive) |
| COC(=O)CC1(Cc2ccccc2)C(=O)NC(=O)NC1=O | 641 | -6.3% (inactive) | 12.4% (inactive) | 78% | -73.6% (inactive) | 140% | -0.579 (inactive) | -2.7e-05 (inactive) | 0.00355 (inactive) | – | 17.2% (inactive) | 21.5% (inactive) | – |
| CSc1ccc(C(=O)C(C)(C)N2CCOCC2)cc1 | 401 | -5.2% (inactive) | -13.1% (inactive) | 102% | -65.3% (inactive) | 105% | -0.577 (inactive) | -4.3e-05 (inactive) | – | – | 14.9% (inactive) | 2.25% (inactive) | 0.00392 (inactive) |
| CC(C)(C)C(O)C(Oc1ccc(Cl)cc1)n1cncn1 (stereo unspecified) | 268 | 4.3% (inactive) | 5.1% (inactive) | 93% | -5.1% (inactive) | 131% | -0.592 (inactive) | -2.7e-05 (inactive) | 0.00646 (inactive) | – | 15.5% (inactive) | 32.5% (inactive) | – |
| COCCOC(=O)C1=C(N)Oc2c(c(=O)oc3ccccc23)C1c1ccncc1 (stereo unspecified) | 329 | 2.2% (inactive) | 1.7% (inactive) | 73% | 1.8% (inactive) | 73.8% | -0.474 (inactive) | -1.3e-05 (inactive) | – | – | 14.5% (inactive) | 27.3% (inactive) | 0.00616 (inactive) |
| CC12CCCCC1=[N+]([O-])CN2O (stereo unspecified) | 725 | -10% (inactive) | -27.6% (inactive) | 99.9% | -15.8% (inactive) | 118% | -0.554 (inactive) | 1.5e-05 (inactive) | – | – | -0.121% (inactive) | 6.9% (inactive) | 0.0045 (inactive) |
